ALDH1A1 block = ALDH1A1 (human) enzyme inhibition. Purified ALDH1A1, NADH fluorescence, propionaldehyde substrate. Potency, µM (top dose mostly 75.3 µM), for the others: at the highest dose activity, negative = inhibition, most hits filed as inhibitors. AID 1030. P00352. 7.3% of 220,000 active;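 note: potency is the fitted concentration of half-maximal effect; plate controls were no enzyme wells and a reference inhibitor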
Target sequence (P00352 whole entry, looked up): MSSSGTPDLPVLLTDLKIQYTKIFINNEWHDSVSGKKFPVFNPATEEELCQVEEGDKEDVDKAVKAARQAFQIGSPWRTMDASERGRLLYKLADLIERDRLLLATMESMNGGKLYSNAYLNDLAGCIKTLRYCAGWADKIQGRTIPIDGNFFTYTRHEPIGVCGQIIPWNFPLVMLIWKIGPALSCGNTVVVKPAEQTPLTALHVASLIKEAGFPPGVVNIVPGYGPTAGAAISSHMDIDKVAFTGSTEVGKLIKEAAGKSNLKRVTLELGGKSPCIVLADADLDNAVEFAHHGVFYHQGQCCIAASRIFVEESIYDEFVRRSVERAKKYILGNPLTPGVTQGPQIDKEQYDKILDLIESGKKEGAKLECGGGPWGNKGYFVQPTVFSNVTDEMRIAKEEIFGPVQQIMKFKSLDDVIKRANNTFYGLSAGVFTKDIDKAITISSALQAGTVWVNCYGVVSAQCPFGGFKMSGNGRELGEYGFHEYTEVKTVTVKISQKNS
HPGD block = inhibitors of human 15-hydroxyprostaglandin dehydrogenase (HPGD). purified HPGD, NADH fluorescence kinetic, PGE2 substrate. 4.3% of 150,000 active. Potency, µM, for the others: at the top dose activity change, negative = inhibition, hits mostly inhibitors; note: potency is the fitted concentration of half-maximal effect
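NADH formation kinetics: reaction with 30 uM PGE2 and 1 mM NAD+ (final), 20 nM enzyme, Tris-HCl pH 8 with Tween 20, after 15 min compound preincubation at room temperature. Fluorescence change, last versus first of five reads.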
PNC inhibitor = perinucleolar compartment assembly inhibition; PC3M PTB-GFP, PNC prevalence imaging, 16 h; stronger effect = lower value; activity change (PNC), negative = inhibition, % at 10 µM; 3.1% of 140,000 active;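 active = readout at or below -70, meaning at least 70% loss of cells showing the perinucleolar compartment, a nuclear body marking cancer cells; inconclusive = readout between -30 and a set limit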;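 note: plate controls were DMSO wells for no effect and camptothecin positive control wells for full effect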
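Read-out is percentage of cells bearing a perinucleolar compartment, from automated 20x imaging of fixed, Hoechst-stained PC3M PTB-GFP cells. Cells were seeded 4 h, then exposed 16 h to compound (23 nl of library stock) in duplicate plates.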
The depositor's hits bear a star; [ ] = dose if it differs, or a comment. Rows were chosen to be rich in hits. Some 11% of all compounds tested hit in one or more screens of this group. Unless noted, calls come from the whole dose curve; as a rule, active = well fitted inhibition curve with a large enough effect (not every such curve was filed as active); inconclusive = small, poorly fitted or top-dose-only effect, or another doubt; inactive = no such curve, though single readings can be large or run the other way. Unless noted, % is set by controls: 0 for no effect and ±100 for the full control effect.

`CCn1c(-c2ccc(Cl)cc2)n[nH]c1=S` gave ALDH1A1 block -5%, HPGD block -15% and PNC inhibitor 2.
O=C(CCc1c[nH]c2ccccc12)NC1CC1 was read as ALDH1A1 block 5%, HPGD block 16µM* and PNC inhibitor -11.
Screening O=C(c1ccc(C(F)(F)F)cc1)N1CCC(=O)N(C(COCc2ccc(C(F)(F)F)cc2)Cc2ccccc2)CC1 (configuration not stated) returned ALDH1A1 block -5%, HPGD block inconclusive and PNC inhibitor 26.
O=C1c2ccccc2C(=O)N1CCCCN(C(=O)c1cc([N+](=O)[O-])ccc1Cl)c1ccc(Cl)cc1 was read as ALDH1A1 block 5µM*, HPGD block -15% and PNC inhibitor inconclusive.
`Nc1nc(SCc2ccc([N+](=O)[O-])cc2)c2ncn([C@@H]3O[C@H](CO)[C@@H](O)[C@H]3O)c2n1` gave ALDH1A1 block -5%.
CCNC(=S)Nc1cc(OCC)c(NC(=O)c2cccs2)cc1OCC was read as ALDH1A1 block -2%, HPGD block -12% and PNC inhibitor -16.
`CCC(CC)C(=O)NCCCCc1ccccc1` gave ALDH1A1 block 0%, HPGD block -9% and PNC inhibitor inconclusive.
N#Cc1c(NC(=O)C(F)(F)F)sc2c3c(=O)c4ccccc4c(=O)c=3oc3ccccc3c12 was read as ALDH1A1 block -19%[13.5 µM] and HPGD block -18%.
For CS(=O)(=O)c1nc(-c2ccc(Br)cc2)cc(-c2ccccc2)c1C#N the results were ALDH1A1 block inconclusive, HPGD block -2% and PNC inhibitor 72.
For COc1ccc(N2C(=O)CC(Sc3ncn[nH]3)C2=O)c(OC)c1 (configuration not stated) the results were ALDH1A1 block 14µM* and PNC inhibitor 3.
Screening O=S(=O)(c1ccccc1F)N1CCN(Cc2nc3ccccc3[nH]2)CC1 returned ALDH1A1 block 11µM*, HPGD block -7% and PNC inhibitor 41.
`O=C(c1cc(-c2ccc(Cl)c(Cl)c2)on1)N1CCN(c2ccccc2)CC1` gave ALDH1A1 block 4%, HPGD block -4% and PNC inhibitor -23.
`CCc1nnc(NC(=O)CSc2nc(-c3ccccc3)cc(-c3ccc(OC)cc3)c2C#N)s1` gave ALDH1A1 block 5%, HPGD block inconclusive and PNC inhibitor 33.
Screening CC(C)/C=C1\CC/C(=C\c2ccc(N(C)C)cc2)C1=O returned ALDH1A1 block -10%, HPGD block -2% and PNC inhibitor -24.
For O=S(=O)(c1cccc(-c2nnc3n2CCCCC3)c1)N1CCCC1 the results were ALDH1A1 block -3%.
For Cc1nn(C)cc1/C=C/C(=O)c1ccccc1 the results were ALDH1A1 block -13%, HPGD block -11% and PNC inhibitor 13.
CCC(C)(C)n1nnnc1C(c1ccc(C)cc1)N1CCC(C)CC1 (configuration not stated) was read as ALDH1A1 block -3%, HPGD block -3% and PNC inhibitor inconclusive.
`O=C(Oc1cccc2c(OC(=O)N3CCOCC3)cccc12)N1CCOCC1` gave ALDH1A1 block 0%, HPGD block -4% and PNC inhibitor -21.
Screening COc1ccc(N2CCN(C(=O)CC3NC4CCCCC4NC3=O)CC2)cc1 (configuration not stated) returned ALDH1A1 block 3%, HPGD block -7% and PNC inhibitor 34.
`CCOC(=O)N1CCN(c2cc(C)c(C(C)=O)cc2F)CC1` gave ALDH1A1 block inconclusive, HPGD block -18% and PNC inhibitor 31.
COc1ccccc1N1CCN(CCCC(=O)c2ccc(F)cc2)CC1 was read as ALDH1A1 block 25%, HPGD block 0% and PNC inhibitor 20.
COc1ccc(OC)c(C2=NOC(C(=O)N3CCCc4ccccc43)C2)c1 (configuration not stated) was read as ALDH1A1 block 11µM*, HPGD block -25% and PNC inhibitor 10.
`Cc1ccc(O)c(-c2cc(C(=O)NCc3ccncc3)[nH]n2)c1` gave ALDH1A1 block -7%, HPGD block 5µM* and PNC inhibitor -6.
Screening CCOC(=O)CN(c1cc([N+](=O)[O-])ccc1OC)S(C)(=O)=O returned ALDH1A1 block -2%.
Screening Cc1cc(C(=O)Cn2nc(C(=O)O)c3ccccc3c2=O)c(C)n1CCc1ccc(Cl)cc1 returned ALDH1A1 block 2%.
`Cc1nn(-c2ccccc2)c(C)c1/C=N/NC(=O)c1cc(-c2cccs2)[nH]n1` gave ALDH1A1 block -9%, HPGD block -14% and PNC inhibitor -115*.
`O=[N+]([O-])c1cccc(NC(=S)NCc2ccncc2)c1` gave ALDH1A1 block 9.5µM*.
Screening COCCn1c(SCC(=O)Nc2ccccc2C)nc2c(oc3ccccc32)c1=O returned ALDH1A1 block inconclusive, HPGD block -15% and PNC inhibitor 4.
Screening O=C(N/N=C/C=C/c1ccccc1[N+](=O)[O-])c1cc(-c2cccnc2)nc2ccccc12 returned ALDH1A1 block 14µM*, HPGD block -5% and PNC inhibitor -84*.
CCN(C(=O)c1cccs1)c1nnc(-c2ccncc2)s1 was read as ALDH1A1 block -16%, HPGD block -11% and PNC inhibitor inconclusive.
COC(=O)c1ccc(N2CCN(S(=O)(=O)c3ccc(Br)cc3)CC2)c([N+](=O)[O-])c1 was read as ALDH1A1 block 1%, HPGD block -12% and PNC inhibitor -25.
O=C1c2cccc3cccc(c23)C(=O)N1Cc1ccccc1 was read as ALDH1A1 block 4%.
For COCCOC(=O)N/C=C\c1nc2ccccc2c(=O)[nH]1 the results were ALDH1A1 block 8%, HPGD block -5% and PNC inhibitor -15.
CCOc1ccc(C2=Nn3c(nnc3-c3ccccc3OC)SC2)cc1 was read as ALDH1A1 block 5%, HPGD block -11% and PNC inhibitor -86*.
`O=c1[nH]c(SCc2ccc(Cl)cc2)nc2c1CCC2` gave ALDH1A1 block -5%, HPGD block 4.5µM* and PNC inhibitor -9.
`CCOC(=O)c1cc(-c2ccccc2)n(CC(=O)Nc2cccc(OC)c2)c1C` gave ALDH1A1 block 9%, HPGD block -5% and PNC inhibitor inconclusive.
Screening CS(=O)(=O)c1ccc(C(=O)OCC(=O)NC2CCS(=O)(=O)C2)cc1[N+](=O)[O-] (configuration not stated) returned ALDH1A1 block -3%.
For COc1cc(OC)cc(C(=O)N2CCCc3ccccc32)c1 the results were ALDH1A1 block -15%, HPGD block -8% and PNC inhibitor inconclusive.
`Cc1cc(N2CCN(c3nnnn3-c3ccccc3)CC2)n2ncnc2n1` gave ALDH1A1 block 22µM*, HPGD block -6% and PNC inhibitor inconclusive.
`Clc1ccc(Cc2nc(-c3cccnc3)no2)cc1` gave ALDH1A1 block -2%, HPGD block 1% and PNC inhibitor -93*.
`Cc1ccc(Cn2nnc3c(=O)n(CC(=O)N4CCCc5ccccc54)cnc32)cc1` gave ALDH1A1 block 3%, HPGD block -16% and PNC inhibitor inconclusive.
For O=c1[nH]n(CC2COC3(CCCCC3)O2)c(=O)c2ccccc12 (configuration not stated) the results were ALDH1A1 block 13µM*, HPGD block -18% and PNC inhibitor 10.
`Nc1cc(S(=O)(=O)C(F)(F)F)ccc1C(=O)O` gave ALDH1A1 block 5%, HPGD block -6% and PNC inhibitor -127*.
